The record followed here is PubChem BioAssay (Tox21).

Experiment [1] in a line: qHTS assay for small molecule agonists of the p53 signaling pathway (AID 651631; calls by dose curve; further: nearly all actives have a fitted effect of over 15% in size; further: potency means the concentration at half of the fitted maximal effect). A digest of the protocol: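 Fluorescence intensity from cleaved LiveBLAzer B/G substrate (2 h, room temperature) served as the signal. Beforehand, HCT-116 reporter cells bearing p53 response elements were treated 16 h at 37 °C with DMSO-dissolved compounds.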
Experiment [2] can be described thus: qHTS assay for small molecules that induce genotoxicity in human embryonic kidney cells expressing luciferase-tagged ATAD5 - cell viability (AID 651634; calls by dose curve; further: nearly all actives have a fitted effect of over 25% in size; further: potency means the concentration at half of the fitted maximal effect). A digest of the protocol:
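Cells (HEK293T, luciferase-tagged ATAD5) are seeded at 2,000 per well, dosed with compound or DMSO vehicle, and incubated 15.5 hr at 37C and 5% CO2. CellTiter-Fluor is added for 30 min before fluorescence is measured.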
(In general: In qHTS, concentration-response curves come from the screen itself.)

Experiment [3] in a line: qHTS assay for small molecule disruptors of the mitochondrial membrane potential - cell viability (AID 720634; calls by dose curve;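 further: human HepG2 liver cancer cells; series mostly up to about 83 µM; nearly all actives have a fitted effect of over 20% in size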). A digest of the protocol: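 Cytotoxicity was measured by ATP quantitation in HepG2 wells that had first been treated with compound for 1 hr and stained with m-MPI dye; CellTiter-Glo incubation was 30 min at room temperature.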
Experiment [4] can be described thus: qHTS assay to test for compound auto fluorescence at 590 nm (red) in HepG2 cells (AID 720674). A digest of the protocol: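 Intrinsic compound fluorescence in the red window (Ex/Em 540/590 nm) is measured in attached HepG2 cells exposed for 1 hr, DMSO vehicle as baseline, benchmarked to Rose Bengal sodium.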
Experiment [5] can be described thus: qHTS assay to test for compound auto fluorescence at 535 nm (green) in HepG2 cells (AID 720675).
Experiment [6] in a line: qHTS assay to test for compound auto fluorescence at 460 nm (blue) in HEK293 cells (AID 720678). A digest of the protocol: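 Auto fluorescence in the blue band was quantified as triamterene equivalency. HEK293 cells were seeded at 2,000/well, dosed after a 4-5 hr attachment, and kept overnight at 37C before the 405/460 nm reading.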
The nature of experiment [7]: qHTS assay to test for compound auto fluorescence at 590 nm (red) in HEK293 cells (AID 720679). A digest of the protocol:
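Autofluorescence equivalency to Rose Bengal sodium, 540/590nm, in HEK293 cells exposed overnight to 23 nL compound per well.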

A short description of experiment [8]: qHTS assay to test for compound auto fluorescence at 535 nm (green) in HEK293 cells (AID 720680).
Experiment [9] is described as follows: qHTS assay to test for compound auto fluorescence at 460 nm (blue) in HEK293 cell free culture (AID 720681). A digest of the protocol:
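Test compounds were pinned into cell-free culture medium (DMEM with 10% FBS) and fluorescence was read directly at Ex/Em 405/460 nm. Signals were expressed as fluorescence equivalents of triamterene, with DMSO vehicle as control.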

Experiment [10] is described as follows: qHTS assay to test for compound auto fluorescence at 535 nm (green) in HEK293 cell free culture (AID 720682). A digest of the protocol:
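Intrinsic compound fluorescence is measured in culture medium containing 10% FBS, with excitation at 485 nm and detection at 535 nm, referenced to fluorescein.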

Experiment [11] can be described thus: qHTS assay to test for compound auto fluorescence at 590 nm (red) in HepG2 cell free culture (AID 720684). A digest of the protocol:
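Ex 540 / Em 590 nm read of compound in cell-free MEM (10% FBS). Rose Bengal sodium reference.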

Experiment [12] can be described thus: qHTS assay to test for compound auto fluorescence at 460 nm (blue) in HepG2 cell free culture (AID 720685). A digest of the protocol: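 Cell-free plates of MEM plus 10% FBS received 23 nL compound or DMSO vehicle; blue-channel (405/460 nm) intensity scored against triamterene as reference fluorophore.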
Experiment [13] can be described thus: qHTS assay to test for compound auto fluorescence at 535 nm (green) in HepG2 cell free culture (AID 720686).
Experiment [14] is described as follows: qHTS assay to test for compound auto fluorescence at 460 nm (blue) in HepG2 cells (AID 720687). A digest of the protocol: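 Cells (2,000/well in MEM with 10% FBS) attached overnight at 37 C, then were exposed to compound or DMSO for 1 hr at 37 C, 5% CO2. Fluorescence read at Ex/Em 405/460 nm, expressed as triamterene-equivalent signal.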
For experiment [15], the target named is Glucocorticoid receptor (Homo sapiens) (UniProt P04150). As to the kind of experiment: qHTS assay to identify small molecule agonists of the glucocorticoid receptor (GR) signaling pathway (AID 720691; active means well fitted activation curve with a large enough effect in the signal ratio in the repeat runs, not every such curve was filed as active; the % refers to the signal ratio). A digest of the protocol: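 Steps: seed GR-bla HeLa cells, incubate 4 h at 37 C/5% CO2; pin-transfer DMSO-dissolved compounds; incubate 18 h at 37 C; add LiveBLAzer B/G FRET substrate; after 2 h at room temperature, measure fluorescence.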
Chain of Glucocorticoid receptor (Homo sapiens) (P04150 whole entry, looked up): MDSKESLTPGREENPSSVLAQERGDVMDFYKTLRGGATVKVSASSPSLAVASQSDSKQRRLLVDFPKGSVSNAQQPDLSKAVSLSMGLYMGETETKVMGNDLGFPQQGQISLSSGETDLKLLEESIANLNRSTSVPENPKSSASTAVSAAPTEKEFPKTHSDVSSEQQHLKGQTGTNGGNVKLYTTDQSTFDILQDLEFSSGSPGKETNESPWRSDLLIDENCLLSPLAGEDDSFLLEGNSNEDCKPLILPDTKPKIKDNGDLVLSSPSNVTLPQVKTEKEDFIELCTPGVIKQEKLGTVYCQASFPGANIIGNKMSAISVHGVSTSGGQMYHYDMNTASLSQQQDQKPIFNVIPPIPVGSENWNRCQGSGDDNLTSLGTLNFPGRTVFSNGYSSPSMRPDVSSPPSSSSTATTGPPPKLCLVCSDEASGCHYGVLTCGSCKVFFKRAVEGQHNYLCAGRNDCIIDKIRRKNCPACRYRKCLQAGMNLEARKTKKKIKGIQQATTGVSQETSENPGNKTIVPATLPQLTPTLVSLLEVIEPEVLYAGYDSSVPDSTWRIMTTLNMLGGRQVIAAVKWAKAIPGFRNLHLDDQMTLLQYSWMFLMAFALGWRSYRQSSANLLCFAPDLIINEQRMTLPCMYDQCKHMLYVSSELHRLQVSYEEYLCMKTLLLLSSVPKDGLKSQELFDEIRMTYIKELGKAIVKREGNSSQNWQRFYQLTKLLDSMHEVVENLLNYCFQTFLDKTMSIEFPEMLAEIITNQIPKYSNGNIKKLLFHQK

Experiment [16] has the same target. As to the kind of experiment: qHTS assay to identify small molecule antagonists of the glucocorticoid receptor (GR) signaling pathway (AID 720692; active means well fitted inhibition curve with a large enough effect in the signal ratio in the repeat runs, not every such curve was filed as active; the % refers to the signal ratio; further: potency means the concentration at half of the fitted maximal effect). A digest of the protocol:
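Antagonism was scored as loss of dexamethasone-driven (5 nM final) reporter signal in HeLa cells bearing a glucocorticoid response element–beta-lactamase construct, after 18 h compound exposure at 37 C and 2 h FRET substrate loading.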

The nature of experiment [17]: qHTS assay for small molecules that induce genotoxicity in human embryonic kidney cells expressing luciferase-tagged ATAD5 (AID 651632). Further: nearly all actives have a fitted effect of over 15% in size. A digest of the protocol: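 Cells were seeded at 2,000 per well, dosed with compound, and incubated 16 hr at 37C in 5% CO2. Luciferase activity was then quantified after a 30 min room-temperature incubation with Amplite.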
A short description of experiment [18]: qHTS assay to test for compound auto fluorescence at 590 nm (red) in HEK293 cell free culture (AID 720683). A digest of the protocol: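 Tox21 10K library compounds were pinned into cell-free DMEM with 10% FBS and fluorescence was read at excitation 540 nm. Activity is expressed as Rose Bengal sodium equivalency.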
Experiment [19] in a line: qHTS assay for small molecule agonists of the p53 signaling pathway - cell viability (AID 651633; calls by dose curve;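 further: p53RE-bla HCT reporter cells with a stable beta-lactamase p53 reporter; series mostly up to about 83 µM; nearly all actives have a fitted effect of over 30% in size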). A digest of the protocol: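 p53RE-bla cells, seeded at 4,000 per well and rested 5 h at 37 C/5% CO2, received compounds in DMSO for 16 h at 37 C. CellTiter-Glo was then added, and luminescence was read after 30 min at room temperature to gauge cytotoxicity.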
Experiment [20] in a line: qHTS assay for small molecule disruptors of the mitochondrial membrane potential (AID 720635). A digest of the protocol: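 HepG2 cells (2,000/well) attached overnight at 37C, then took compound for 1 hr at 37C, 5% CO2. Mito-MPS dye was added for 30 min; fluorescence was read at 490/535 nm (monomers) and 540/590 nm (aggregates).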

Where “and” joins values, the source holds several entries; their conditions need not be identical. Equal entries are not always repeated. Results filed as inconclusive are left out. Some compounds were tested as several samples or in several runs, with calls that do not always agree. Calls of active or inactive are those of the source. Unless noted, the call rests on the fitted dose curve; in most records, active means well fitted curve in the direction sought with a large enough effect in the repeat runs; inconclusive means weak or mixed curves; inactive means no such curve, though single readings can be large; an effect the other way counts as inactive or inconclusive.

For the compound `CCCCCl`, the Potency entry in experiment [1], in [2], in experiment [3], in [15] and in experiment [16] was “inactive” throughout. The call in experiment [4], in experiment [5], in [6], in experiment [7], in experiment [8] and in [9] was inactive. Besides, the outcome in experiment [10], in [11], in [12], in [13] and in [14] was inactive.

As to `NC(=O)CF`, the Potency entry in [1], in experiment [17], in experiment [2], in experiment [3], in experiment [15] and in experiment [16] was “inactive” in each case. Besides, the compound was classed as inactive in [4], in experiment [5], in experiment [6], in experiment [7], in experiment [8] and in experiment [9]. In addition, the call in experiment [10], in experiment [18], in experiment [12], in experiment [13] and in experiment [14] was inactive.

As for `CC[N+]1(C)CCCC(OC(=O)C(O)(c2ccccc2)c2ccccc2)C1` (stereo not given), the Potency entry in [1], in experiment [17], in [19], in experiment [2] and in experiment [16] was “inactive” throughout. Besides, the outcome in [4], in experiment [5], in [6], in experiment [7], in experiment [8] and in experiment [9] was inactive. The result in experiment [10], in [18], in experiment [11], in experiment [12], in experiment [13] and in experiment [14] was inactive.

Consider `C=CCOC(=O)C(C)(C)OC(=O)c1cc(-n2c(=O)cc(C(F)(F)F)n(C)c2=O)ccc1Cl`, for which the Potency result in [1], in experiment [17], in experiment [2], in experiment [3] and in experiment [16] was “inactive” in each case. Further, the result in [4], in experiment [5], in experiment [6], in [7], in experiment [8] and in experiment [9] was inactive. The compound was classed as inactive in experiment [10], in experiment [18], in [11], in experiment [12], in [13] and in [14].

Regarding `O=C([O-])c1ccccn1.O=C([O-])c1ccccn1.O=C([O-])c1ccccn1.[Cr+3]`, the Potency entry in [1], in [17], in [2], in experiment [3], in [20] and in [15] was “inactive” each time. The call in experiment [4], in experiment [5], in [6], in experiment [7], in [8] and in [9] was inactive. Moreover, the compound was classed as inactive in [10], in experiment [11], in [12], in experiment [13] and in [14].

Regarding `Nc1cccc2ccccc12`, the Potency result in [1] and in experiment [3] was “inactive” throughout. In addition, the call in [4], in experiment [5], in [6], in experiment [7], in experiment [8] and in [9] was inactive. The result in experiment [10], in experiment [18], in experiment [11], in experiment [12], in [13] and in [14] was inactive.

Turning to `C#C[C@]1(O)CC[C@H]2[C@@H]3CCC4=CC(=O)CCC4=C3C=C[C@@]21CC`, the Potency result in [1], in experiment [19] and in [2] was “inactive” each time. The call in experiment [4], in [5], in [6], in [7], in experiment [8] and in experiment [9] was inactive. The outcome in experiment [10], in [18], in experiment [11], in [12], in experiment [13] and in experiment [14] was inactive. In addition, the Potency in experiment [16] is 379 nM (active).

Take `C=CC(=O)NC(C)(C)CC(C)=O`: the Potency result in [1], in experiment [17], in experiment [19] and in [2] was “inactive” in each case. For the same compound, the compound was classed as inactive in [4], in [5], in experiment [6], in [7], in experiment [8] and in [9]. Also, the call in experiment [10], in [18], in experiment [12], in experiment [13] and in experiment [14] was inactive.

Regarding `C[C@@H]1C[C@@H]([C@H](O)CC2CC(=O)NC(=O)C2)C(=O)[C@@H](C)C1`, the Potency in [1] was 11.9 µM (active) and inactive; in [2], 1.33 µM (active) and 271 nM (active). The Potency entry in experiment [19] and in experiment [3] was “inactive” in each case. The call in experiment [4], in experiment [5], in [6], in [7], in experiment [8] and in experiment [9] was inactive. For the same compound, the outcome in experiment [10], in experiment [18], in experiment [11], in [12], in experiment [13] and in experiment [14] was inactive.
